Data: PubChem BioAssay (NCATS)
Results filed as inconclusive are left out. Entries that show only a call come without a potency. For part of these data: Results with a measured potency or affinity are listed apart. The source made the active and inactive calls.

Assays:
[1] = Ebola virus entry assay, reporter ratio channel; AC50: Channel type: primary unless noted; outcome: Channel type: primary unless noted
[2] = Ebola virus entry assay, blue channel (ratio component)
[3] = Ebola virus entry reporter assay, green channel fluorescence
[4] = Ebola virus entry cell assay, ratio channel
[5] = Immunotoxin (HA22) sensitization/mitigation study. Vehicle arm (PBS) (AID 1159510)
[6] = Immunotoxin (SS1P) sensitization/mitigation study. Vehicle arm (DMEM) (AID 1159513)
[7] = High-throughput drug toxicity screening in the BPDCN cell line Gen2.2 (AID 1224824); settings: Gen2.2 BPDCN cells; at 45.8 µM (top of the series) unless noted;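 further: cells exposed to compounds for 48 h before reading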
Summary of the method: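 Readout is ATP luminescence from Gen2.2 cells after two days of drug exposure in serum-containing medium at 37 °C. Values express percent activity, with vehicle defining full signal and 9.2 uM bortezomib defining zero.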

[8] = High-throughput drug toxicity screening in the BPDCN cell line Cal-1 (AID 1224825); settings: Cal-1 BPDCN cell viability, qHTS; at 45.8 µM (top of the series) unless noted
Summary of the method: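 500 Cal-1 cells/well, RPMI + glutamine + 10% FBS (phenol red-free); cpd added by pin tool; 48 h, 37C, 5% CO2; CTG 15 min RT, lumi read. Normalised: DMSO 100%, bortezomib 9.2 uM 0%.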

[9] = qHTS assay for measurement of the activity of small molecule inhibitors on Zika virus induced Caspase-3 activity in human iPSC derived neural progenitor cells (hNPCs) (AID 1224857; active means well fitted curve in the direction sought with a large enough effect; an effect the other way counts as inactive or inconclusive; further: nearly all actives have a fitted effect of over 65% in size)
Summary of the method: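 Cells were plated at 350 per well and grown 16 to 20 hours. Compound pretreatment lasted one hour, after which ZIKV (2 FFU/cell) was added for 6 hours. Percent inhibition was normalized between uninfected and infected controls.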

[10] = qHTS assay for measurement of the activity of small molecule inhibitors on Zika virus induced Caspase-3 activity in human astrocytoma cells (AID 1224859; active means well fitted curve in the direction sought with a large enough effect; an effect the other way counts as inactive or inconclusive)
Summary of the method: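 Percent inhibition of virus-induced caspase-3/7 signal is calculated against uninfected and ZIKV-infected control cells. Cells are SNB-19, infected at 2 FFU/cell for 6 h after 1 h compound exposure.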

[11] = qHTS Screen of the MIPE 4.0 Collection Against Ewings Sarcoma (TC71) (AID 1259253; active means well fitted curve in the direction sought with a large enough effect; an effect the other way counts as inactive or inconclusive; further: nearly all actives have a fitted effect of over 40% in size)
Summary of the method: (§1)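 Cells plated in serum-containing RPMI (5% FBS) and treated with compound dilutions for 48 h. Readout luminescent viability; normalization relied on vehicle (no inhibition) and media-only columns (full inhibition).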

[12] = qHTS Screen of the MIPE 4.0 Collection Against Ewings Sarcoma (EW8) (AID 1259255; active means well fitted curve in the direction sought with a large enough effect; an effect the other way counts as inactive or inconclusive; further: nearly all actives have a fitted effect of over 35% in size)
Summary of the method: as §1

[13] = qHTS Screen of the MIPE 4.0 Collection Against Ewings Sarcoma (TC32) (AID 1259256; active means well fitted curve in the direction sought with a large enough effect; an effect the other way counts as inactive or inconclusive; further: nearly all actives have a fitted effect of over 45% in size; further: potency means the concentration at half of the fitted maximal effect)
Summary of the method: as §1

[14] = qHTS assay to identify small molecule inhibitors of chordoma cells - UCH-1 (AID 1259355; active means well fitted curve in the direction sought with a large enough effect; an effect the other way counts as inactive or inconclusive; further: nearly all actives have a fitted effect of over 55% in size)
Summary of the method: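 Seed 800 cells per well; incubate overnight at 37 C, 5% CO2. Add test compounds (15 concentrations), then the auranofin–topoisomerase-agent combination. Incubate 48hr, add CellTiter-Glo, wait 30min, read luminescence.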

[15] = qHTS assay to identify small molecule inhibitors of chordoma cells - UCH-2 (AID 1259356; active means well fitted curve in the direction sought with a large enough effect; an effect the other way counts as inactive or inconclusive)
[16] = Identifying Small Molecule Inhibitors of Pancreatic Cancer Stem Cells (SN12C, Adherent) (AID 1259358; active means well fitted curve in the direction sought with a large enough effect; an effect the other way counts as inactive or inconclusive;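 further: cell survival measured after 48 h of compound exposure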)
Summary of the method: (§2)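 Pre-formed 14-day tumor spheroids or adherent cells dosed and incubated 48 h, 37C, 5% CO2. Viability assessed by CellTiter-Glo.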

[17] = Identifying Small Molecule Inhibitors of Pancreatic Cancer Stem Cells (SN12C, Spheroid) (AID 1259360; active means well fitted curve in the direction sought with a large enough effect; an effect the other way counts as inactive or inconclusive)
Summary of the method: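 After a 4 h attachment period, compounds were pinned into wells and cultures held 48 h under standard incubator conditions. Viability was then measured as CellTiter-Glo luminescence following 10 min at room temperature.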

[18] = Identifying Small Molecule Inhibitors of Pancreatic Cancer Stem Cells (A278, Adherent) (AID 1259361; active means well fitted curve in the direction sought with a large enough effect; an effect the other way counts as inactive or inconclusive;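 further: viability read after 48 h compound exposure; nearly all actives have a fitted effect of over 35% in size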)
Summary of the method: as §2

[19] = qHTS Screen of the MIPE 4.0 Collection Against Ewings Sarcoma (RDES) (AID 1259252; active means well fitted curve in the direction sought with a large enough effect; an effect the other way counts as inactive or inconclusive; further: nearly all actives have a fitted effect of over 35% in size)
Summary of the method: as §1

Structure (SMILES): O=C(O)CCC(=O)O
- outcome [1]: inactive
- outcome [2]: inactive

Structure (SMILES): CC(C)=CCC[C@@](C)(O)[C@H]1CC=C(C)CC1
- outcome [1]: inactive
- outcome [2]: inactive

Structure (SMILES): CN(C)C(=O)Oc1ccc[n+](C)c1
- outcome [1]: inactive
- outcome [2]: inactive

Structure (SMILES): O=C(O)c1ccccc1-c1ccc(C(F)(F)F)cc1
- outcome [1]: inactive
- outcome [2]: inactive

Structure (SMILES): CC(=O)OCC(=O)[C@@]1(O)CC[C@H]2[C@@H]3CCC4=CC(=O)CC[C@]4(C)[C@H]3C(=O)C[C@@]21C
- outcome [1]: inactive
- outcome [2]: inactive

Structure (SMILES): CCCc1ccc(OCC(=O)N2CCN(C(=O)COc3ccc(CCC)cc3OC)CC2)c(OC)c1
- outcome [1]: inactive
- outcome [2]: inactive

Structure (SMILES): COc1ccnc(CS(=O)c2nc3ccc(OC(F)F)cc3[nH]2)c1OC (stereo unspecified)
- outcome [1]: inactive
- outcome [2]: inactive

Structure (SMILES): NC(Cc1ccc(Cl)cc1)C(=O)O (stereo unspecified)
- outcome [1]: inactive
- outcome [2]: inactive

Structure (SMILES): NC(=O)NC1N=C([O][Al])NC1=O (stereo unspecified)
- outcome [1]: inactive
- outcome [2]: inactive

Structure (SMILES): CC(=O)N(CC(O)CO)c1c(I)c(C(=O)NCC(O)CO)c(I)c(C(=O)NCC(O)CO)c1I (stereo unspecified)
- outcome [1]: inactive
- outcome [2]: inactive

Structure (SMILES): CC(C)=CCC/C(C)=C/CC/C(C)=C/CCC(=O)OC/C=C(\C)CCC=C(C)C
- outcome [1]: inactive
- outcome [2]: inactive

Structure (SMILES): O=C(O)[C@H](O)c1ccccc1
- outcome [1]: inactive
- outcome [2]: inactive

Structure (SMILES): O=C(Nc1cccc2c(=O)cc(-c3nn[nH]n3)oc12)c1ccc(OCCCCc2ccccc2)cc1
- outcome [1]: inactive
- outcome [2]: inactive

Structure (SMILES): Nc1ccc(/C=C/c2ccc(N)cc2S(=O)(=O)O)c(S(=O)(=O)O)c1
- outcome [1]: inactive
- outcome [2]: inactive

Structure (SMILES): CC(C)Cc1ccc(CC(=O)O)cc1
- outcome [1]: inactive
- outcome [2]: inactive

Structure (SMILES): COC(=O)c1ccc(O)cc1
- outcome [1]: inactive
- outcome [2]: inactive

Structure (SMILES): C[C@]12C=CC(=O)C=C1[C@@H](F)C[C@@H]1[C@@H]2[C@@H](O)C[C@@]2(C)[C@H]1CC[C@]2(O)C(=O)CO
- outcome [1]: inactive
- outcome [2]: inactive

Structure (SMILES): COCCOCC(OC)OC
- outcome [1]: inactive
- outcome [2]: inactive

Structure (SMILES): CN1N=C(C(N)=O)CCC1=O
- outcome [1]: inactive
- outcome [2]: inactive

Structure (SMILES): NC(CO)(CO)CO
- outcome [1]: inactive
- outcome [2]: inactive

Structure (SMILES): CCn1ccc(NS(=O)(=O)c2ccc(N)cc2)nc1=O
- outcome [1]: inactive
- outcome [2]: inactive

Structure (SMILES): Nc1ncnc2c1ncn2Cc1c(F)cccc1Cl
- outcome [1]: inactive
- outcome [2]: inactive

Structure (SMILES): O=C(N/N=C/c1ccc([N+](=O)[O-])o1)c1ccc(O)cc1
- outcome [1]: inactive
- outcome [2]: inactive

Structure (SMILES): OC[C@H]1O[C@@H]2O[C@H]3[C@H](O)[C@@H](O)[C@@H](O[C@H]4[C@H](O)[C@@H](O)[C@@H](O[C@H]5[C@H](O)[C@@H](O)[C@@H](O[C@H]6[C@H](O)[C@@H](O)[C@@H](O[C@H]7[C@H](O)[C@@H](O)[C@@H](O[C@H]8[C@H](O)[C@@H](O)[C@@H](O[C@H]1[C@H](O)[C@H]2O)O[C@@H]8CO)O[C@@H]7CO)O[C@@H]6CO)O[C@@H]5CO)O[C@@H]4CO)O[C@@H]3CO
- outcome [1]: inactive
- outcome [2]: inactive

Structure (SMILES): CN(CC1(C)CCCO1)S(=O)(=O)c1ccc(Cl)c(S(N)(=O)=O)c1 (stereo unspecified)
- outcome [1]: inactive
- outcome [2]: inactive

Structure (SMILES): O=C(Nc1ccc(Cl)c(Cl)c1)C1CC1
- outcome [1]: inactive
- outcome [2]: inactive

Structure (SMILES): Cc1c(F)c(N2CCNC(C)C2)cc2c1c(=O)c(C(=O)O)cn2C1CC1 (stereo unspecified)
- outcome [1]: inactive
- outcome [2]: inactive

Structure (SMILES): CCC1=C(C)CN(C(=O)NCCc2ccc(S(=O)(=O)NC(=O)NC3CCC(C)CC3)cc2)C1=O (stereo unspecified)
- outcome [1]: inactive
- outcome [2]: inactive
- outcome [3]: inactive
- outcome [4]: inactive

Structure (SMILES): O=C1CN(/N=C/c2ccc([N+](=O)[O-])o2)C(=O)N1
- outcome [1]: inactive
- outcome [2]: inactive
- outcome [4]: inactive

Structure (SMILES): COc1cc(C(=O)NS(=O)(=O)c2ccccc2C)ccc1Cc1cn(C)c2ccc(NC(=O)OC3CCCC3)cc12
- outcome [1]: inactive
- outcome [2]: inactive
- outcome [3]: inactive
- outcome [4]: inactive

Structure (SMILES): NC(N)=Nc1nc(CSCC/C(N)=N/S(N)(=O)=O)cs1
- outcome [1]: inactive
- outcome [2]: inactive
- outcome [4]: inactive

Structure (SMILES): O=P1(N(CCCl)CCCl)NCCCO1 (stereo unspecified)
- outcome [1]: inactive
- outcome [2]: inactive
- outcome [3]: inactive
- outcome [4]: inactive
- Potency [5]: inactive
- Potency [6]: inactive
- cell viability, % of control (lower = more cytotoxic) [7]: 17%
- viability (% of control) [8]: 104%
- outcome [9]: inactive
- outcome [10]: inactive
- Potency [11]: inactive
- outcome [12]: inactive
- Potency [13]: 2.1 nM (active)
- outcome [14]: inactive
- outcome [15]: inactive
- outcome [16]: inactive
- outcome [17]: inactive
- outcome [18]: inactive

Structure (SMILES): NC(=O)COCCN1CCN(C(c2ccccc2)c2ccc(Cl)cc2)CC1 (stereo unspecified)
- outcome [1]: inactive
- outcome [2]: inactive
- outcome [3]: inactive
- outcome [4]: inactive

Structure (SMILES): O=C(N[C@H](CO)[C@H](O)c1ccc([N+](=O)[O-])cc1)C(Cl)Cl
- outcome [1]: inactive
- outcome [2]: inactive
- outcome [3]: inactive
- outcome [4]: inactive

Structure (SMILES): CC(CCc1ccc(O)cc1)NCCc1ccc(O)c(O)c1 (stereo unspecified)
- outcome [1]: inactive
- outcome [2]: inactive
- outcome [3]: inactive
- outcome [4]: inactive

Structure (SMILES): CC(O)(P(=O)(O)O)P(=O)(O)O
- outcome [1]: inactive
- outcome [2]: inactive
- outcome [3]: inactive
- outcome [4]: inactive

Structure (SMILES): CC[C@H]1OC(=O)[C@H](C)[C@@H](O[C@H]2C[C@@](C)(OC)[C@@H](O)[C@H](C)O2)[C@H](C)[C@@H](O[C@@H]2O[C@H](C)C[C@H](N(C)C)[C@@H]2O)[C@](C)(O)C[C@@H](C)CN(C)[C@H](C)[C@@H](O)[C@]1(C)O
- outcome [1]: inactive [Channel type: confirmation]
- outcome [2]: inactive
- outcome [3]: inactive
- AC50 [4]: 2510 nM (active)

Structure (SMILES): Nc1ccc(C(=O)O)c(O)c1
- outcome [1]: inactive
- outcome [2]: inactive
- outcome [3]: inactive
- outcome [4]: inactive

Structure (SMILES): CCN(CC)C(=O)/C(C#N)=C/c1cc(O)c(O)c([N+](=O)[O-])c1
- outcome [1]: inactive
- outcome [2]: inactive
- outcome [3]: inactive
- outcome [4]: inactive

Structure (SMILES): CC(NC(C)(C)C)C(=O)c1cccc(Cl)c1 (stereo unspecified)
- outcome [1]: inactive
- outcome [2]: inactive
- outcome [3]: inactive
- outcome [4]: inactive
- cell viability, % of control (lower = more cytotoxic) [7]: 145%
- viability (% of control) [8]: 97.9%
- outcome [10]: inactive
- Potency [19]: inactive
- Potency [11]: inactive
- outcome [12]: inactive
- Potency [13]: inactive
- outcome [14]: inactive
